The full data set covers some 8,800 targets. This sample favours those with a hit. About 0.5% of all pairs of compound and target were hits.
Assays:
Assay in all cases: log2 fold change, soluble protein after heating vs DMSO (PISA); higher = thermal stabilisation; K562 lysate, 10 uM; active = over 0.2 and 3.5 SD of the protein, either way, in both replicates (recomputed)
alvocidib = compound: CN1CC[C@H](c2c(O)cc(O)c3c(=O)cc(-c4ccccc4Cl)oc23)[C@H](O)C1 [alvocidib]
How it was run: (§1)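 Pellets of K562 cells were dounce-homogenised in PBS pH 7.4 with 1 mM MgCl2, and the crude extract was held at 1 mg/mL protein for a 30 min treatment with 10 μM compound. Aliquots were heated for 3 min over 48°C-58°C and pooled before NP-40 was added to 0.5% at 4°C. The supernatant from 21,000xg for 90 min was quantified by TMTpro 16plex LC-MS/MS with channel sums equalised. Values are reported from duplicates as log-two fold change in thermal stability relative to solvent controls.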

Tubastatin A = compound: CN1CCc2c(c3ccccc3n2Cc2ccc(C(=O)NO)cc2)C1 [Tubastatin A]
How it was run: as §1

[1] = compound: CNC(=O)C1=CC=CC=C1NC2=NC(=NC=C2Cl)NC3=C(C=C(C=C3)N4CCOCC4)OC
How it was run: as §1

defactinib = compound: CNC(=O)c1ccc(Nc2ncc(C(F)(F)F)c(NCc3nccnc3N(C)S(C)(=O)=O)n2)cc1 [defactinib]
How it was run: as §1

[2] = compound: CNc1nc(-c2ccc3c(N)n[nH]c3c2)cc(N2C[C@@H](C(=O)NC3CCCCC3)CC[C@H]2C)n1
How it was run: as §1

encorafenib = compound: COC(=O)N[C@@H](C)CNc1nccc(-c2cn(C(C)C)nc2-c2cc(Cl)cc(NS(C)(=O)=O)c2F)n1 [encorafenib]
How it was run: as §1

[3] = compound: COC(=O)[C@H](CCSC)NC(=O)C1=C(C=C(C=C1)NC[C@H](CS)N)C2=CC=CC=C2
How it was run: as §1

alisertib = compound: COc1cc(Nc2ncc3c(n2)-c2ccc(Cl)cc2C(c2c(F)cccc2OC)=NC3)ccc1C(=O)O [alisertib]
How it was run: as §1

[4] = compound: COc1cc2nc(-c3cc(F)ccc3O)nc(N[C@@H]3CNC[C@H]3C(C)(C)O)c2cc1OC
How it was run: as §1

gefitinib = compound: COc1cc2ncnc(Nc3ccc(F)c(Cl)c3)c2cc1OCCCN1CCOCC1 [gefitinib]
How it was run: as §1

Measured: log2 fold change

KCTD20 (UniProt Q7Z5Y7)
inactive: alvocidib 0.05 | Tubastatin A -0.174 | [1] 0.01 | defactinib -0.041 | [2] -0.025 | encorafenib -0.165 | [3] -0.058 | alisertib -0.089 | [4] -0.095 | gefitinib 0.035

HMGB1 (UniProt P09429)
inactive: alvocidib 0.126 | Tubastatin A 0.059 | [1] 0.01 | defactinib 0.074 | [2] 0.046 | encorafenib -0.006 | [3] -0.09 | alisertib -0.043 | [4] -0.025 | gefitinib -0.131

ILRUN (UniProt Q9H6K1)
inactive: alvocidib 0.031 | Tubastatin A -0.059 | [1] 0.047 | defactinib -0.01 | [2] -0.004 | encorafenib 0.052 | [3] -0.03 | alisertib 0.123 | [4] 0.056 | gefitinib 0.115

HMGCS1 (UniProt Q01581)
inactive: alvocidib 0.021 | Tubastatin A -0.073 | [1] 0.004 | defactinib -0.011 | [2] 0.006 | encorafenib -0.021 | [3] 0.078 | alisertib 0.012 | [4] -0.002 | gefitinib 0.013

IRAK1 (UniProt P51617)
active: encorafenib 0.812
inactive: alvocidib -0.104 | Tubastatin A -0.038 | [1] 0.314 | defactinib 0.086 | [2] 0.121 | [3] 0.062 | alisertib -0.01 | [4] 0.096 | gefitinib 0.022

GSTP1 (UniProt P09211)
inactive: alvocidib 0.04 | Tubastatin A -0.057 | [1] -0.017 | defactinib 0.008 | [2] -0.036 | encorafenib -0.052 | [3] 0.061 | alisertib 0.037 | [4] -0.008 | gefitinib 0.007

GSTM2 (UniProt P28161)
Chain of UniProt P28161 (P28161 whole entry, looked up): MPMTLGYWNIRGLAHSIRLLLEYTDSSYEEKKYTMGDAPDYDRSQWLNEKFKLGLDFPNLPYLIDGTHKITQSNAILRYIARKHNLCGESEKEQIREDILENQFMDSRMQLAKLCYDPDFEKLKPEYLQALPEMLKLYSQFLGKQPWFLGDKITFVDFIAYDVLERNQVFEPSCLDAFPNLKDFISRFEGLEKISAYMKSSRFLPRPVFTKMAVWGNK
inactive: alvocidib 0.079 | Tubastatin A 0.045 | [1] 0.009 | defactinib 0.036 | [2] -0.016 | encorafenib -0.024 | [3] 0.068 | alisertib 0.01 | [4] -0.015 | gefitinib 0.034

HELQ (UniProt Q8TDG4)
Chain of UniProt Q8TDG4 (Q8TDG4 whole entry, looked up): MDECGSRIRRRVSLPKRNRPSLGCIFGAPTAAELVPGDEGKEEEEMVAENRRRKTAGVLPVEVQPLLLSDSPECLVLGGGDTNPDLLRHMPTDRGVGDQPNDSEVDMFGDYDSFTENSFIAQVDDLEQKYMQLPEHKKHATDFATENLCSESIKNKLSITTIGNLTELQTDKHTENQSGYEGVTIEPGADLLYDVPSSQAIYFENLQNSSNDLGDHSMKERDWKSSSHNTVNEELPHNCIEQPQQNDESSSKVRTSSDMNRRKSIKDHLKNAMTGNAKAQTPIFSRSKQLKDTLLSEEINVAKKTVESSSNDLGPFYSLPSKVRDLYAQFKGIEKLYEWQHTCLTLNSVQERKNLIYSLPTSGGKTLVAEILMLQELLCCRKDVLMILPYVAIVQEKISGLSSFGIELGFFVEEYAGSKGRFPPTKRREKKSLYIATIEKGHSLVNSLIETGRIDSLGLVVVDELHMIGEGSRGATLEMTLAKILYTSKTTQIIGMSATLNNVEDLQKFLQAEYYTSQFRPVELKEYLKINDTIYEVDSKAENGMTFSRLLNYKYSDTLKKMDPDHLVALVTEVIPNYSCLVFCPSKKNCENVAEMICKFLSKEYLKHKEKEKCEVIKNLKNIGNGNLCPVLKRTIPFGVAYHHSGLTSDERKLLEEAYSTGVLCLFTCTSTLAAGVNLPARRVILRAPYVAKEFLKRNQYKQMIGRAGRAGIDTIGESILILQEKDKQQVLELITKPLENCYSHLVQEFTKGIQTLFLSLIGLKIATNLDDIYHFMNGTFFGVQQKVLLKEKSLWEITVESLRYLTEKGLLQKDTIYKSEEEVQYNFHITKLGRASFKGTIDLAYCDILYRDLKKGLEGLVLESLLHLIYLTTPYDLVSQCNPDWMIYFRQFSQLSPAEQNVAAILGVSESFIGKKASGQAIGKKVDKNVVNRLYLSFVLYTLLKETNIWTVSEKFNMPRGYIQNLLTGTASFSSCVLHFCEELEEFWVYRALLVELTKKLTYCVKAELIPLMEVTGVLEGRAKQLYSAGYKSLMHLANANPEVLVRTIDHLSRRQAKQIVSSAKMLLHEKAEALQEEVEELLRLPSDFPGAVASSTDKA
inactive: alvocidib 0.059 | Tubastatin A -0.016 | [1] 0.045 | defactinib 0.037 | [2] 0.054 | encorafenib 0.046 | [3] 0.09 | alisertib 0.132 | [4] -0.041 | gefitinib -0.177

ISCA1 isoform 2 (UniProt Q9BUE6)
inactive: alvocidib 0.103 | Tubastatin A 0.023 | [1] 0.037 | defactinib 0.092 | [2] 0.071 | encorafenib -0.034 | [3] -0.003 | alisertib -0.286 | [4] 0.075 | gefitinib -0.025

HNRNPD isoform 2 (UniProt Q14103)
Chain of UniProt Q14103 (Q14103 whole entry, looked up): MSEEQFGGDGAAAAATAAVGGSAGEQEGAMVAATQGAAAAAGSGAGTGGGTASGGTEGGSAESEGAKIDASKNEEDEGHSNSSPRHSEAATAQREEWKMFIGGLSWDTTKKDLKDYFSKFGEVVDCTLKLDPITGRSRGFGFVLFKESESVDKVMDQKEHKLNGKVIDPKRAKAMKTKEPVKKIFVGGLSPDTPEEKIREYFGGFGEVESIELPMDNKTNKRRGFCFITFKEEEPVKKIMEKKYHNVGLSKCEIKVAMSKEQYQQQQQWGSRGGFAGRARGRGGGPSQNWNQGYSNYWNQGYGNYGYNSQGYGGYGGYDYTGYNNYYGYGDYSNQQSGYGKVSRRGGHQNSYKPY
inactive: alvocidib 0.142 | Tubastatin A 0.108 | [1] 0.001 | defactinib -0.043 | [2] 0.065 | encorafenib -0.032 | [3] -0.008 | alisertib 0.018 | [4] -0.008 | gefitinib 0

GOLGA1 (UniProt Q92805)
inactive: alvocidib -0.027 | Tubastatin A 0.051 | [1] 0.035 | defactinib -0.017 | [2] 0.011 | encorafenib 0.028 | [3] -0.093 | alisertib -0.017 | [4] -0.18 | gefitinib -0.024

KARS1 (UniProt Q15046)
inactive: alvocidib 0.027 | Tubastatin A -0.01 | [1] -0.037 | defactinib 0 | [2] -0.035 | encorafenib -0.028 | alisertib 0.012 | [4] -0.011 | gefitinib -0.022
active: [3] 0.379

IGF2BP2 (UniProt Q9Y6M1)
Chain of UniProt Q9Y6M1 (Q9Y6M1 whole entry, looked up): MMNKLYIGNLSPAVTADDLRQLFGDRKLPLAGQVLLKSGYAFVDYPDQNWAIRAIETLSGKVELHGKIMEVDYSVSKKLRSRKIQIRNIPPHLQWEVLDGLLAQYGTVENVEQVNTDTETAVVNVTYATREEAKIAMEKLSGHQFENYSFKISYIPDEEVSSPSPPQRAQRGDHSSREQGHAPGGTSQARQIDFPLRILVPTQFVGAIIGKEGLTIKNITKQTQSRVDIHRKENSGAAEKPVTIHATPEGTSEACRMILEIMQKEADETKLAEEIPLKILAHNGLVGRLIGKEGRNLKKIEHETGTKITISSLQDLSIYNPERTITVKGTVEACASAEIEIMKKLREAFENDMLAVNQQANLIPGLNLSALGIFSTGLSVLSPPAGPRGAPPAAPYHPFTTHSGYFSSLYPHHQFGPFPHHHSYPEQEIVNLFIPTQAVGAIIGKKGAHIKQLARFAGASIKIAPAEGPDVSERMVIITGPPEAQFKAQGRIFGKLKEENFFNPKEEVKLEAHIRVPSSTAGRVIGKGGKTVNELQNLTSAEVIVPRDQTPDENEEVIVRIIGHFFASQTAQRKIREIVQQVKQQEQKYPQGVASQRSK
inactive: alvocidib 0.016 | Tubastatin A -0.124 | [1] 0.043 | defactinib -0.008 | [2] -0.014 | encorafenib 0.004 | [3] 0.201 | alisertib 0.042 | [4] -0.005 | gefitinib 0.001

KDM1A (UniProt O60341)
inactive: alvocidib -0.034 | Tubastatin A -0.067 | [1] -0.023 | defactinib -0.003 | [2] 0.013 | encorafenib 0.003 | [3] 0.095 | alisertib 0.012 | [4] 0.001 | gefitinib 0.006

GTF3C5 isoform 3 (UniProt Q9Y5Q8)
inactive: alvocidib -0.005 | Tubastatin A -0.166 | [1] 0.029 | defactinib 0.014 | [2] -0.012 | encorafenib 0.01 | [3] 0.153 | alisertib 0.004 | [4] 0.001 | gefitinib -0.004

GNE isoform 2 (UniProt Q9Y223)
inactive: alvocidib 0.028 | Tubastatin A -0.12 | [1] 0.016 | defactinib -0.011 | [2] -0.024 | encorafenib -0.008 | [3] 0.176 | alisertib 0.041 | [4] 0.026 | gefitinib -0.014

GPX4 (UniProt P36969)
inactive: alvocidib 0.031 | Tubastatin A -0.099 | [1] -0.006 | defactinib 0.048 | [2] -0.051 | encorafenib 0.004 | [3] -0.023 | alisertib 0.041 | [4] 0 | gefitinib 0.016

HIST2H2BC (UniProt Q6DN03)
inactive: alvocidib 0.024 | Tubastatin A 0.004 | [1] 0.019 | defactinib -0.148 | [2] -0.003 | encorafenib 0.092 | [3] 0.143 | alisertib 0.005 | [4] 0.008 | gefitinib -0.12

HACE1 (UniProt Q8IYU2)
inactive: alvocidib -0.177 | Tubastatin A 0.006 | [1] -0.042 | defactinib -0.06 | [2] 0.278 | encorafenib -0.057 | [3] 0.18 | alisertib 0.061 | [4] 0.045 | gefitinib -0.152

INF2 (UniProt Q27J81)
Chain of UniProt Q27J81 (Q27J81 whole entry, looked up): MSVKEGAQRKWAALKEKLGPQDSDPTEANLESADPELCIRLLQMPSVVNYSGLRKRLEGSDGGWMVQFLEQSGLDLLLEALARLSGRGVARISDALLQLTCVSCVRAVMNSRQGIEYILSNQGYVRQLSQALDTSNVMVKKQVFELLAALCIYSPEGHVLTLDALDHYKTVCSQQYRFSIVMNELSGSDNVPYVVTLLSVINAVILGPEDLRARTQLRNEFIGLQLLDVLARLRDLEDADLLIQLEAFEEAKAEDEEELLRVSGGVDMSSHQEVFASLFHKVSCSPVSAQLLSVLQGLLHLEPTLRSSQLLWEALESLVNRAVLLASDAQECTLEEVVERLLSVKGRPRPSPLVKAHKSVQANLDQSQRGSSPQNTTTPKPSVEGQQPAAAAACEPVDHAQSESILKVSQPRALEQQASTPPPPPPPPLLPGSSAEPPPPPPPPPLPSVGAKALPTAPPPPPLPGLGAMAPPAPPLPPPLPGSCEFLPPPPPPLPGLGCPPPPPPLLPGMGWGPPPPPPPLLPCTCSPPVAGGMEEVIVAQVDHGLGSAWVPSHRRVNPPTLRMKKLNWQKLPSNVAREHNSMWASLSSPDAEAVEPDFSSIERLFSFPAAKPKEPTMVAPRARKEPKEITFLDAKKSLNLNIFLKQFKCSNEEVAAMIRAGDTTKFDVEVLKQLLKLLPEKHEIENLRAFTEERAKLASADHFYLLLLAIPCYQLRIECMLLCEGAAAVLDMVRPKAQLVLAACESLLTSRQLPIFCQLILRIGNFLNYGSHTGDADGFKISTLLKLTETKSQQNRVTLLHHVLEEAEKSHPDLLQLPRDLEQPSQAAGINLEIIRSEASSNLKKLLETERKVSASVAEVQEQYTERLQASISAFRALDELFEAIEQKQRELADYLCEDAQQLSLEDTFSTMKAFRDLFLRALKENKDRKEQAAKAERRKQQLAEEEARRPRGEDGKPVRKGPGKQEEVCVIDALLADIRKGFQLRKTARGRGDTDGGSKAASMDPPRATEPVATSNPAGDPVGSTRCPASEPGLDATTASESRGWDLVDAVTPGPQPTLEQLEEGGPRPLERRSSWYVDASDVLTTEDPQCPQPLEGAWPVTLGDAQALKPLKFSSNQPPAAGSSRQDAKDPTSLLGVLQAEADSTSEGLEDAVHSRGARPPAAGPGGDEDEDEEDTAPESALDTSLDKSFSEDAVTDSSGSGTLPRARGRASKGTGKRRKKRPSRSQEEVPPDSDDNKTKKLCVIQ
inactive: alvocidib -0.027 | Tubastatin A -0.062 | [1] 0.022 | defactinib 0.117 | [2] -0.104 | encorafenib -0.068 | [3] 0.083 | alisertib -0.008 | [4] -0.01 | gefitinib -0.009

HECTD3 (UniProt Q5T447)
inactive: alvocidib 0.007 | Tubastatin A -0.047 | [1] 0.02 | defactinib 0.045 | [2] -0.023 | encorafenib 0.02 | [3] 0.11 | alisertib -0.015 | [4] 0.002 | gefitinib 0.014

HNRNPDL (UniProt O14979)
inactive: alvocidib 0.01 | Tubastatin A -0.017 | [1] 0.018 | defactinib -0.006 | [2] -0.002 | encorafenib -0.028 | [3] -0.017 | alisertib 0.04 | [4] -0.005 | gefitinib -0.029

HDAC10 (UniProt Q969S8)
active: Tubastatin A 0.49
inactive: alvocidib 0.033 | [1] -0.075 | defactinib -0.135 | [2] -0.014 | encorafenib 0.091 | [3] 0.08 | alisertib 0.047 | [4] -0.006 | gefitinib 0.165

GLB1 (UniProt P16278)
Chain of UniProt P16278 (P16278 whole entry, looked up): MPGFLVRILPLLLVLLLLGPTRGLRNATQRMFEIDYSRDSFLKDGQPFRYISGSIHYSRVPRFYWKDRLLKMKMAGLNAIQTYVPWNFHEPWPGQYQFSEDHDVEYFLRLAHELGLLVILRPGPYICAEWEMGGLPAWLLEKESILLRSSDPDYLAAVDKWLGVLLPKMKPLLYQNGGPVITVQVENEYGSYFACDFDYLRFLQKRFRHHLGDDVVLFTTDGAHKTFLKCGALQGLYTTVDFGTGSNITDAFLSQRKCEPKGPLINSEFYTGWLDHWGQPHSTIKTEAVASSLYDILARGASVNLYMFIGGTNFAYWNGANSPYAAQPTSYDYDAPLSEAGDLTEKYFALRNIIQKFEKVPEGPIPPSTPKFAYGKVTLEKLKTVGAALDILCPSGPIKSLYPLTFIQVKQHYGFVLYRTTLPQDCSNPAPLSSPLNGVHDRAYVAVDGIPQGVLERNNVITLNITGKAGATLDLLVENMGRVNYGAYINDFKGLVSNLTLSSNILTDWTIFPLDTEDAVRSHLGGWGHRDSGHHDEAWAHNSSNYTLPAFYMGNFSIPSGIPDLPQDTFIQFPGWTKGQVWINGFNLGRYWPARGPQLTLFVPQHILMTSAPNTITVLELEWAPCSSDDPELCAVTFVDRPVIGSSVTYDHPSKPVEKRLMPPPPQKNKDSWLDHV
active: [3] 0.327
inactive: alvocidib -0.042 | Tubastatin A -0.032 | [1] 0.005 | defactinib 0.006 | [2] 0.055 | encorafenib -0.036 | alisertib 0.022 | [4] 0.007 | gefitinib -0.015

HADHA (UniProt P40939)
inactive: alvocidib -0.011 | Tubastatin A -0.003 | [1] 0.069 | defactinib -0.042 | [2] 0.037 | encorafenib -0.063 | [3] 0.088 | alisertib -0.017 | [4] -0.041 | gefitinib 0.021

HAUS7 isoform 2 (UniProt Q99871)
Chain of UniProt Q99871 (Q99871 whole entry, looked up): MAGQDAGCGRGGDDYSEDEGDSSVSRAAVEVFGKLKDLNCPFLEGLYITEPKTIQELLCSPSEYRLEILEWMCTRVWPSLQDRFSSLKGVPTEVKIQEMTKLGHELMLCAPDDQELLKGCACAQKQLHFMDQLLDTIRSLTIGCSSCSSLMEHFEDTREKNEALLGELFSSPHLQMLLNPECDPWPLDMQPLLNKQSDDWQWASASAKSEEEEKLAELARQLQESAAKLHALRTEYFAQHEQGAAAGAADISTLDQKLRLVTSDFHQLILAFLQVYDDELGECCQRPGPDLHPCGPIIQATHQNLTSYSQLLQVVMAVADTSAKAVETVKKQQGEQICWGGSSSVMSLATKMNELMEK
inactive: alvocidib 0.001 | Tubastatin A -0.128 | [1] 0.021 | defactinib -0.045 | [2] -0.021 | encorafenib 0.024 | [3] 0.099 | alisertib 0.031 | [4] -0.135 | gefitinib -0.043

HAUS4 (UniProt Q9H6D7)
Chain of UniProt Q9H6D7 (Q9H6D7 whole entry, looked up): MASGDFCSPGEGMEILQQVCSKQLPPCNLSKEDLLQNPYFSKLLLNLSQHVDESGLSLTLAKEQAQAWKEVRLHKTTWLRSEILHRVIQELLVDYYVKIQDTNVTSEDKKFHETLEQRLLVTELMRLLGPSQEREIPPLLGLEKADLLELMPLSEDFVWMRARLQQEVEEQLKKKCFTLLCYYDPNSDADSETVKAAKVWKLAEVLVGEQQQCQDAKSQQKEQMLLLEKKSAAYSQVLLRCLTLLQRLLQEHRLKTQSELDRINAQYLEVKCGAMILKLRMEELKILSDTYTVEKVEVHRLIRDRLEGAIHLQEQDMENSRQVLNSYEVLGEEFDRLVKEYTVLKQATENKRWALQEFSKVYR
inactive: alvocidib 0.007 | Tubastatin A -0.116 | [1] 0.007 | defactinib 0.014 | [2] -0.005 | encorafenib 0.002 | [3] 0.012 | alisertib 0.008 | [4] -0.017 | gefitinib -0.022

GOLPH3L (UniProt Q9H4A5)
inactive: alvocidib 0.018 | Tubastatin A -0.083 | [1] -0.005 | defactinib -0.077 | [2] 0.008 | encorafenib 0.063 | alisertib 0.026 | [4] -0.059 | gefitinib 0.018
active: [3] -0.395

HNRNPAB isoform 3 (UniProt Q99729)
inactive: alvocidib -0.018 | Tubastatin A 0.021 | [1] -0.018 | defactinib 0.017 | [2] 0.043 | encorafenib -0.012 | [3] -0.016 | alisertib -0.035 | [4] 0 | gefitinib 0.03

KEAP1 (UniProt Q14145)
inactive: alvocidib -0.024 | Tubastatin A -0.019 | [1] -0.008 | defactinib 0.014 | [2] 0.017 | encorafenib 0.043 | [3] -0.094 | alisertib 0.012 | [4] 0.013 | gefitinib 0.018

— the supplement of paper PMC10849652
